In PubChem BioAssay AID588494 (NMMLSC, 2011):
The list shows a part of the results.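 The calls were made as follows: active = response vs DMSO under 50%, meaning signal dropped by over half, treated as fluorescence quencher; inconclusive = no clear call, values can overlap the other calls; inactive = the rest.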

experiment: quenchers of FAM-labeled RNA aptamer fluorescence, confirmation, artefact control for GRK2 aptamer binding project, biochemical, single concentration, cherry pick 2, flow cytometry (AID 588494); details: carboxyfluorescein RNA aptamer beads, flow cytometry quenching; at 10 µM; active compounds read low;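 also: labelled aptamer on streptavidin beads without GRK2 as a quench counter-screen; 100% = bead fluorescence of DMSO wells and lower means quenching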

Fluorescence response vs DMSO, inactive:
CCOC(=O)C1=C(N)N(c2ccc(C)cc2)C2=C(C(=O)CCC2)C1c1cccs1 (stereo not given) 106%
Cc1nnc(SCC(=O)N2c3ccccc3C(C)(c3ccc(Cl)cc3)CC2(C)C)s1 (stereo not given) 100%
CCN1CCN(C(=O)N[C@@H](C(=O)N[C@@H]2C(=O)N3C(C(=O)O)=C(CSc4nnnn4C)CS[C@H]23)c2ccc(O)cc2)C(=O)C1=O 99%
CN=C(Nc1cccc(S(=O)(=O)N2CCOCC2)c1)c1ccccc1 110%
CCc1nn(CCCN2CCN(c3cccc(Cl)c3)CC2)c(=O)n1CCOc1ccccc1 100%
COc1ccc(Cl)cc1NC(=O)CCS(=O)(=O)c1cc2c(cc1C)NC(=O)CO2 98%
CCOCCCNC(=O)c1ccc(CS(=O)(=O)c2cccc(C(F)(F)F)c2)o1 103%
Cc1ccc(S(=O)(=O)CC(=O)Nc2sc(C)c(C)c2C(N)=O)cc1 103%
NC(=O)[C@H]1CC2(CC(c3cccc(NC(=O)[C@H]4CCC(=O)N4)c3)=NO2)CN1C(=O)c1ccccc1C(=O)c1ccccc1 (stereo not given in full) 101%
O=C(NC1C2CC3CC(C2)CC1C3)c1ccc(N2CCNCC2)c([N+](=O)[O-])c1 (stereo not given) 101%
COc1cccc(OC)c1C(=O)Nc1ccc(Cc2ccncc2)cc1 98%
COCCn1c(N)c(NCc2ccccc2)c(=O)[nH]c1=O 103%
COc1ccccc1C(=O)N(Cc1ccc(C)o1)C1CCS(=O)(=O)C1 (stereo not given) 98%
COc1cc([N+](=O)[O-])cc([N+](=O)[O-])c1NC(=O)N1CCOCC1 103%
O=C(CCS(=O)(=O)c1ccccc1)NC1CCCC1 94%
CCOc1ccc(OCC)c(NC(=O)CCS(=O)(=O)c2ccc(C)cc2)c1 99%
O=[N+]([O-])c1ccccc1S(=O)(=O)Nc1cccc2cccnc12 103%
CCOCCc1c(O)nc(SCC(=O)NCc2ccco2)[nH]c1=O 100%
CC(=O)c1ccc(N2CCN(C(=O)c3ccc4nc[nH]c4c3)CC2)cc1 102%
CCC(C)(C(=O)NC1CCCCC1)N(C)C(=O)c1ccc2c(c1)OCO2 (stereo not given) 103%
O=C(NCCCN1CCCCCC1)c1ccc(N2CCCC2=O)cc1 100%
CC1Sc2ccc(S(=O)(=O)CCC(=O)NCc3ccccc3Cl)cc2NC1=O (stereo not given) 100%
O=C(C1CCCN(S(=O)(=O)c2ccc([N+](=O)[O-])cc2)C1)N1CCCCC1 (stereo not given) 103%
CC1CCN(C(=S)NC2CC3CCC2C3)CC1 (stereo not given) 99%
COc1ccc(Cl)cc1NC(=O)CCS(=O)(=O)c1ccc(Br)cc1 101%
